Assay outcomes deposited in PubChem BioAssay by National Center for Advancing Translational Sciences (NCATS).
GALK inh: GALK (human) enzyme inhibition; 44,000 tested, under 10 active; recombinant GALK, Kinase-Glo ATP luminescence, 1 h; Potency, µM (doses to about 57.5 µM), for inactives: top-dose activity, negative = inhibition, most hits filed as inhibitors; P51570; AID 1347072;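 further: plate controls were full GALK reaction for no effect and reaction lacking GALK for full effect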
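5 nM GALK; 35 uM ATP; 100 uM D-galactose; 20 mM HEPES pH 8.0, 5 mM MgCl2, 60 mM NaCl, 1 mM DTT, 0.01% BSA; 1 h RT; Kinase-Glo Plus luminescence.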
B2AR arrestin ag: beta-arrestin recruitment by human beta2-adrenergic receptor ligands. HTLA Tango cells, beta-arrestin recruitment, luciferase luminescence, 18 h. P07550. Potency, µM (titrated, usually from 46.1 µM), actives largely listed as activators. 44,000 tested, under 10 active;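 further: potency means the concentration at half of the fitted maximal effect; 0% = DMSO and full agonism = EC100 isoproterenol or metaproterenol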
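Tango cell line, 1% FBS DMEM; cpd titration up to 46 microM; 18 hr, 37 degrees C, 5% CO2. Luciferin/ATP substrate mix added, 15 min RT, luminescence. %Activity, CRC fitting, curve-class categorization.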
TSG101-PTAP inh: inhibitors of HIV-1 PTAP binding to human TSG101, validation; Fluorescence polarization, FITC-PTAP peptide/Tsg101, 20 min; 44,000 tested, under 10 active; Potency, µM (titrated, usually from 115 µM), actives largely listed as inhibitors; further: potency means the concentration at half of the fitted maximal effect; 0% is about no effect
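Steps: Tsg101 binding domain (10 uM final) in HEPES pH 7.5/NaCl/Tween 20/EDTA/TCEP; add compound; add FITC-PTAP peptide (50 nM final); incubate 20 min r.t.; read polarization.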
HTT-AS promoter: activators of huntingtin-antisense promoter activity. actives 0.24% (n = 48,000). Potency, µM (top dose mostly 57.5 µM), inactives show at the top dose activity change, positive = activation, hits mostly activators. HEK293 HTT-AS promoter firefly luciferase reporter, 24 h; response scale: percent change from vehicle, -100% = no light; further: potency means the concentration at half of the fitted maximal effect; nearly all actives have a fitted effect of over 55% in size
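Luminescence was read after Dual-Glo reagent and a 10 min room-temperature incubation. Values were normalized to vehicle (0% activity) and zero RLU (-100% activity). Reporter HEK293 cells had been exposed to compounds (up to 57.5 uM final) for 24 h.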
HTT promoter inh: HTT promoter inhibition; HEK293 HTT promoter firefly luciferase reporter, 24 h; Potency, µM (top dose mostly 57.5 µM), inactives show top-dose activity change, negative = inhibition, most hits filed as inhibitors; actives 0.93% (n = 48,000); further: potency means the concentration at half of the fitted maximal effect; nearly all actives have a fitted effect of over 50% in size
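HEK293 cells carrying firefly luciferase reporters were seeded at 2,500 per well in Opti-MEM and cultured for 24 h. They were then treated with compounds at up to 57.5 uM final for 24 h at 37 degrees C before Dual-Glo luminescence readout.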
GPR32 ag: agonists of human resolvin D1 receptor DRV1 (GPR32) | CHO-K1 GPR32 beta-arrestin PathHunter luminescence, 90 min; zero percent set by DMSO-only wells | activation, % at 76.9 µM | actives 2.5% (n = 48,000) | AID 1346428;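 active means activation of at least 60% and not above a set upper limit, about 1 call in 100 departs from these limits; inconclusive means activation of 40% to 60%, or above that upper limit; inactive means activation under 40%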; further: 0% is about no effect
Target sequence (O75388 whole entry, looked up): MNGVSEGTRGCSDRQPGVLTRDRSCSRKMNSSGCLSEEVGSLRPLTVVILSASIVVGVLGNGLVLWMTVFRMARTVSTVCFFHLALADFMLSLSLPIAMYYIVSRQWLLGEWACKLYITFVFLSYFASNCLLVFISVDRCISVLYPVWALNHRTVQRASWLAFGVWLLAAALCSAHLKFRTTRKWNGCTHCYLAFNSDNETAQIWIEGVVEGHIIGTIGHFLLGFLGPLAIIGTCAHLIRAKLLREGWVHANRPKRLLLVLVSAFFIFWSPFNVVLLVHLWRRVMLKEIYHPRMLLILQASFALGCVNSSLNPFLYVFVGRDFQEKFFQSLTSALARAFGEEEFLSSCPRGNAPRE
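Cells are plated overnight, treated with compounds in DMSO for 90 minutes at 37 °C, and developed with PathHunter detection reagent for 1 hour before luminescence is read; signal reflects beta-arrestin binding to GPR32 in engineered CHO-K1 cells.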
Numbers without * were called inactive; i = inactive; ? = inconclusive; nt = no result given; [ ] = remark or other dose. Sampled rows, rich in hits. Any-hit rate of the full collection: about 3.7%. Unless noted, the call rests on the fitted dose curve; in most records, active means well fitted curve in the direction sought with a large enough effect; inconclusive means small, poorly fitted or top-dose-only effect, or another doubt; inactive means no such curve, though single readings can be large; an effect the other way counts as inactive or inconclusive.

SMILES	GALK inh	B2AR arrestin ag	TSG101-PTAP inh	HTT-AS promoter	HTT promoter inh	GPR32 ag
Cc1ccc(C(=O)Nc2ccc3c(c2)N(C)C(=O)c2ccccc2S3)cc1F	-2%	i	i	-52%	13µM*	-6
CC(=O)Nc1ccc(NC(=O)c2cc(-c3ccc4c(c3)OCCO4)on2)cc1	1%	i	i	?	9%	-5
Cc1cc(OCCn2c(C3CC(=O)N(Cc4ccc(F)cc4)C3)nc3ccccc32)ccc1Cl (stereo not drawn)	-2%	i	i	-57%	?	-11
Cc1ccc(-n2ncc3c(N4CCN(c5ccccc5)CC4)ncnc32)cc1C	2%	i	i	0%	-9%	6
CC[C@@H](C)[C@H](NC(=O)[C@H](CC1CCCCC1)NC(=O)c1ccno1)C(=O)N1CCC2(CCc3ccccc32)CC1	nt	nt	nt	-21%	-9%	nt
O=S(=O)(Nc1nc2n(n1)C(c1ccccc1)C=C(c1ccc(Cl)cc1)N2)c1ccccc1 (stereo not drawn)	0%	i	?	-7%	-7%	72*
COc1cccc(CNS(=O)(=O)c2ccc3c(c2)C(C(C)C)C(=O)N3)c1 (stereo not drawn)	1%	i	i	-26%	?	76*
COc1ccc(NC(=O)CCc2c(C)nc3cc(-c4cccc(F)c4)nn3c2C)cc1Cl	1%	i	i	-66%	2.2µM*	-2
Nc1c(C(=O)Nc2ccc(C(F)(F)F)cc2)sc2nc(-c3cccs3)ccc12	0%	i	i	-9%	6%	71*
COc1ccc(NC(=O)Nc2nnc(C)s2)cc1	4%	i	i	11µM*	31%	-12
COc1ccc2c(c1)CC[C@@H](CN(C)CC(=O)O)[C@H]2c1ccccc1	nt	nt	nt	-40%	?	nt
COc1cc(Cl)c(NS(=O)(=O)c2cc(-c3cc(C)no3)ccc2OC)c(OC)c1	-2%	i	i	-36%	-25%	-15
CCOC(=O)c1ccc(NC(=O)CC2Nc3cccc4cccc(c34)NC2=O)cc1 (stereo not drawn)	2%	i	i	-22%	?	0
Cc1ccc(CN2C(=O)C(O)(c3c(C)[nH]c4ccccc34)c3ccccc32)cc1 (stereo not drawn)	-4%	i	i	-20%	-15%	70*
COc1cccc(CNC(=O)Cn2c(SCC(=O)Nc3ccc(C)c(C)c3)nc3ccccc32)c1	-1%	i	i	0%	-21%	113*
CC(C)C(=O)Nc1cccc(C(F)(F)F)c1	nt	nt	nt	0%	-3%	61*
CC(C)c1nn2c(=O)cc(COC(=O)c3cccs3)nc2s1	-9%	i	i	4µM*	47%	-23
Cc1ccc(C(=O)Nc2ccc3oc(-c4ccccc4C)nc3c2)cc1	0%	i	i	-4%	4%	76*
Cc1cc(Br)cc(C)c1NC(=O)c1cnc2ccccn2c1=O	4%	i	i	28µM*	36%	-14
Cc1cccc(-c2nc(CN3CCCC(C(=O)NCCc4ccc(Cl)cc4)C3)c(C)o2)c1 (stereo not drawn)	8%	i	i	-46%	32µM*	49
CCc1ccc(NC(=O)Cn2nnc(C(=O)Nc3cc(C)ccc3OC)c2N)cc1	2%	i	i	-13%	-26%	74*
CCCc1ncc(C(=O)O)s1	nt	nt	nt	2%	5%	-6
CCNC(=O)c1noc(-c2cc(C(C)C)c(O)cc2O)c1-c1ccc(CN2CCOCC2)cc1	nt	nt	nt	-64%	?	nt
COc1ccc(C(=O)Nc2ccc(-c3nc4cc(C)ccc4o3)c(O)c2)cc1	0%	i	i	-11%	1%	44
CN(C)CCNC(=O)C1CCN(Cc2cc3ccccc3n2Cc2ccccc2)CC1	-1%	i	i	-31%	?	64*
SMILES	GALK inh	B2AR arrestin ag	TSG101-PTAP inh	HTT-AS promoter	HTT promoter inh	GPR32 ag
Cc1ccc(Cn2c(CO)cnc2SCc2cccc(F)c2)cc1	0%	i	i	7%	9%	22
NC(N)=Nc1nc(CSCCC(N)=NS(N)(=O)=O)cs1	nt	nt	nt	-27%	19%	nt
CC(Oc1ccc(F)cc1)C(=O)N1CCC(c2nc3ccccc3s2)CC1 (stereo not drawn)	-6%	i	i	-36%	?	67*
Cc1ccc(C(=O)NCC(c2cccs2)S(=O)(=O)c2cccs2)cc1 (stereo not drawn)	-1%	i	i	-36%	?	74*
COc1ccc(CNC(=O)CSc2ncc(S(=O)(=O)c3ccc(Br)cc3)c(=O)[nH]2)cc1	0%	i	i	-15%	-11%	-18
CNC1CCC(N(Cc2cccc(-c3ccncc3)c2)C(=O)c2sc3c(F)ccc(F)c3c2Cl)CC1 (stereo not drawn)	nt	nt	nt	-16%	-15%	nt
CCOc1ccc(NC(=O)CC2Nc3cccc4cccc(c34)NC2=O)cc1 (stereo not drawn)	2%	?	i	-21%	-7%	83*
Cc1ccc(C)c(CN2C(=O)C(O)(c3c[nH]c4ccccc34)c3ccccc32)c1 (stereo not drawn)	-1%	i	i	-31%	?	84*
Cc1ccc(-n2ncc3c(NCc4ccccc4)ncnc32)cc1Cl	1%	i	i	0%	22%	62*
CC(C)NC(=O)Nc1ccc2c(c1)N(C)C(=O)c1ccccc1S2	-8%	i	i	-4%	0%	7
CCc1ccc(NC(=O)c2ccc(F)c(S(=O)(=O)N3CCC(C)CC3)c2)cc1	1%	i	i	-36%	4.5µM*	-11
COc1ccc([C@@H]2CC(=O)c3c(O)cc(O[C@@H]4O[C@H](CO[C@@H]5O[C@@H](C)[C@H](O)[C@@H](O)[C@@H]5O)[C@@H](O)[C@H](O)[C@@H]4O)cc3O2)cc1O	nt	nt	nt	-25%	?	nt
COc1cc2nccc(Oc3ccc(NC(=O)Nc4cc(C)on4)c(Cl)c3)c2cc1OC	nt	nt	nt	-44%	?	nt
COc1ccc(C)cc1NC(=O)Cn1c(=O)oc2cc(S(=O)(=O)N3CCCCC3)ccc21	-1%	i	i	-36%	?	84*
